The text below walks through data of PubChem BioAssay AID1490 (National Center for Advancing Translational Sciences (NCATS), 2009).

The whole screen tested about 310,000 compounds, of which about 11,000 (3.5%) were called active. About 4% were inconclusive and are not listed. The full list was thinned out, with actives kept by preference. Unmarked numbers belong to inactive results. Calls follow the shape of the dose curve; as a rule, active = well fitted inhibition curve with a large enough effect; inconclusive = small, poorly fitted or top-dose-only effect, or another doubt; inactive = no such curve, though single readings can be large or run the other way.
Potency is read from the fitted curve at half-maximal effect.

In this assay the target is 4'-phosphopantetheinyl transferase ffp (Bacillus subtilis) (UniProt Q9F4F7). The assay is described as follows: qHTS Assay for Inhibitors of Bacillus subtilis Sfp phosphopantetheinyl transferase (PPTase).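 Also: the enzyme is Sfp with the accession as filed and its product quenches rhodamine fluorescence.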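 As to largest response in the series, negative = inhibition: 0% = enzyme reaction without inhibitor and -100% = no enzyme wells.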 Conditions: Biochemical Sfp PPTase activity. The source says:
Assay Submitter: Michael Burkart, University of California, San Diego
Screening Center PI: Austin, C.P.
Screening Center: NIH Chemical Genomics Center [NCGC]
The covalent attachment of a phosphopantetheinyl (4'-PP) arm to a variety of synthases and other proteins is a key posttranslational protein modification. The 4'-PP is installed on the proteins post-translationally from coenzyme A (CoA) on a conserved serine residue by action of phosphopantetheinyl transferase (PPTase) enzymes. Phosphopantetheinylation is essential for synthase activity, and removal of the PPTase gene precludes natural product synthesis in microorganisms, or in the case of fatty acid biosynthesis, renders the organism unviable. PPTase enzymes belong to a distinct structural superfamily. Within bacteria, these enzymes are grouped into two classes based upon primary structure, the AcpS-Type and Sfp-Type PPTases.
Sfp-type PPTases, corresponding to an activator of surfactin production in Bacillus subtilis, are responsible for modifying type I polyketide and nonribosomal peptide synthases of prokaryotes. Sfp-type PPTases are responsible for the activation of a variety of pathogen-associated virulence factors. Among these compounds are toxins such as mycolactone from Mycobacterium ulcerans, siderophores such as vibriobactin from Vibrio cholerae or mycobactin from Mycobacterium tuberculosis, as well as the mycolic acids which form the waxy cell wall of Mycobacteria. The biosyntheses of these natural products are considered attractive targets for drug design.
In search of small molecule Sfp-PPTase inhibitors, a fluorescence quenching assay was developed for detection of Bacillus subtilis Sfp-PPTase enzymatic activity in a miniaturized high-throughput format. The consensus ybbr acceptor peptide […] was N-terminally labeled with Black Hole Quencher-2 (BHQ-2) and used in combination with rhodamine-labeled coenzyme A as a co-substrate.
Inhibition of Sfp-PPTase was detected by recording the fluorescence intensity change over a 30-minute reaction period at a 525 nm excitation and 598 nm emission. Reagents were supplied by Michael Burkart and Timothy Foley, University of California at San Diego.
This BioAssay deposition is for validation of the developed Sfp-PPtase assay.
Assay Buffer: 50 mM Hepes-Na pH 7.6, 10 mM MgCl2, 0.01% Nonidet P-40, and 0.01% BSA.
3 uL of Sfp-PPTase enzyme (final concentration 15 nM) and 1 uL of substrate mixture (final concentration for rhodamine-CoA and BHQ-2-YbbR 5 uM and 12.5 uM, respectively) dispensed in columns 1, 2, 5 - 48. Columns 1 and 2 used to generate neutral control (uninhibited reaction)
Three uL of reagents, consisting of buffer (in columns 3 and 4 as negative control) and Sfp-PPTase (in columns 1, 2, 5 - 48) were dispensed into 1,536-well Greiner black solid bottom plate. Compounds (23 nL) were transferred via Kalypsys pintool equipped with 1,536-pin array. The plate was incubated for 15 min at room temperature, followed by the addition of 1 uL substrate to start the reaction. The plate was then centrifuged at 1000 rpm for 15 seconds, and the fluorescence intensity recorded on a ViewLux High-throughput CCD imager (Perkin-Elmer) using standard BODIPY optics (525 nm excitation and 598 nm emission). The plate was then incubated for 30 minutes, and a second read on the ViewLux was performed. The fluorescence intensity difference over the 30-minute period was used to calculate the respective reaction rate for each well.
For orientation: qHTS replaces the single test concentration by a dilution series.
With `O=C(COC(=O)CCC(=O)c1cccs1)NCc1ccco1`, the Potency is 35.5 µM (active).

As to `Cc1ccc(NC(=O)c2c(NC(=O)CCC(=O)O)sc3c2CCCCC3)cc1`, the Potency was 11.2 µM (active).

`COc1ccc(OC)c(C(c2nnnn2C(C)(C)C)N2CCc3ccccc3C2)c1` (stereo unspecified): the largest response in the series, negative = inhibition is 6.02%.

For `S=c1[nH]nc(COc2ccccc2)n1-c1ccccc1`, the largest response in the series, negative = inhibition is 21.2%.

Take `Cc1ccccc1Cn1c(=O)[nH]c2ccccc21`: the largest response in the series, negative = inhibition was -2.4%.

Consider `CC(C)(C)C(=O)NC1CC2CCCC(C1)N2C(=O)Nc1ccccc1F` (stereo unspecified), for which the largest response in the series, negative = inhibition is 15.8%.

For the compound `O=C(Nc1ccccc1)c1nnsc1S(=O)(=O)c1ccc(Cl)cc1`, the Potency was 11.2 µM (active).

Consider `CCCC(=O)N1CCC(CCC(=O)NC2CC2)CC1`, for which the largest response in the series, negative = inhibition was 11.2%.

In the case of `O=C(Nc1nc2ccccc2s1)c1ccc2c(c1)OCO2`, the largest response in the series, negative = inhibition was 16.2%.

For the compound `O=C(O)CCCC(=O)N1N=C(c2ccco2)CC1c1ccco1` (stereo unspecified), the largest response in the series, negative = inhibition is 5.11%.

`COC(=O)c1ccc(COC(=O)c2cnc(Cl)c(Cl)c2)cc1`: the largest response in the series, negative = inhibition was -10.6%.

Regarding `Fc1ccc(-c2ccc(NCCN3CCOCC3)nn2)cc1`, the largest response in the series, negative = inhibition is 19.2%.

With `COc1ccc(C2CC(c3ccc([N+](=O)[O-])cc3)=NN2C(C)=O)cc1` (stereo unspecified), the largest response in the series, negative = inhibition is 0.697%.

As for `Cc1sc2ncn(CC(=O)NCCN(C)C)c(=O)c2c1S(=O)(=O)N1CCC(C)CC1`, the largest response in the series, negative = inhibition is 16.8%.

Take `CC(=O)NCC(=O)N1CCC(n2nccc2NC(=O)CCCc2ccccc2)CC1`: the largest response in the series, negative = inhibition is 13.4%.

On to `CC(=O)N1CCN(c2ccc(NCc3ccc(C(C)C)cc3)cc2)CC1`, for which the Potency is 50.1 µM (active).

On to `Cc1ccc(OCC(=O)Nc2ccc(NC(=O)c3cccs3)cc2)c(C)c1`, for which the largest response in the series, negative = inhibition was 29.1%.

For `CC1CCN(CCCn2c(SCC(=O)NC3CCCC3)nc3ccccc3c2=O)CC1`, the largest response in the series, negative = inhibition is 6.04%.

`Cc1c(NC(=O)c2cc(-c3ccc(Br)cc3)on2)c(=O)n(-c2ccccc2)n1C`: the largest response in the series, negative = inhibition is 2.71%.

With `NCCCC[C@@H]1NC(=O)[C@H](CCC(=O)O)NC(=O)c2cc([N+](=O)[O-])cc(I)c2NCC[C@@H](C(N)=O)NC1=O`, the Potency is 31.6 µM (active).

`O=C(CC1C(=O)NCCN1C(=O)c1ccc([N+](=O)[O-])cc1)Nc1cccc(Cl)c1` (stereo unspecified): the largest response in the series, negative = inhibition is 5.33%.

`COc1ccc(Nc2nc(-c3cccnc3)nc3ccccc23)cn1`: the largest response in the series, negative = inhibition is 5.49%.

Consider `COc1ccc(CN2CCN(C(=O)CCC(=O)Nc3nnc(C(C)C)s3)CC2)cc1F`, for which the largest response in the series, negative = inhibition is 17.5%.

Regarding `S=c1[nH]c(-c2cccs2)cn1-c1ccccc1`, the Potency is 15.8 µM (active).

As to `CCOC(=O)CSc1nc2sc3c(c2c(=O)[nH]1)CC(C)(C)OC3`, the largest response in the series, negative = inhibition is -10.3%.

For the compound `Cc1c(Cl)cccc1NC(=O)NCCCN1CCCC1=O`, the largest response in the series, negative = inhibition was 4.97%.

Consider `CC(C)(C)NCC(O)COc1cccc2[nH]c(=O)[nH]c12` (stereo unspecified), for which the largest response in the series, negative = inhibition was 6.07%.

In the case of `CN1CCN(c2ncc3nc(-c4ccc(Cl)cc4)c(=O)n(-c4ccccc4)c3n2)CC1`, the largest response in the series, negative = inhibition is -4.61%.

Regarding `Cc1cc(Nc2ccccc2)n(C(=O)c2ccc(N)cc2)n1`, the largest response in the series, negative = inhibition is -8.73%.

Turning to `CN(C)S(=O)(=O)N1CCC(Oc2cccc(C(=O)NCCCC3CCCC3)c2)CC1`, the largest response in the series, negative = inhibition is -2.01%.

Regarding `CCC(C)Sc1nc2c(cnn2-c2ccc(F)cc2)c(=O)[nH]1` (stereo unspecified), the largest response in the series, negative = inhibition is -3.22%.

For `CCOc1ccc(N/C(N)=N/c2nc(C)c(C)c(=O)[nH]2)cc1`, the largest response in the series, negative = inhibition is 12.8%.

For `CCOC(=O)c1sc(NC(=O)c2ccncc2)nc1C`, the largest response in the series, negative = inhibition is -1.23%.

Take `COc1ccc(NC(=S)Nc2ccc(S(N)(=O)=O)cc2)c(C)c1`: the Potency was 50.1 µM (active).

In the case of `O=[N+]([O-])c1cccc(S(=O)(=O)NCc2ccccn2)c1`, the largest response in the series, negative = inhibition is 1.73%.

Take `N#Cc1ccccc1-n1c(N)c(C(=O)N2CCCC2)sc1=S`: the Potency is 25.1 µM (active).

On to `Cc1cccc(NC(=O)C2CCCN(C(=O)NCc3ccccc3)C2)c1C` (stereo unspecified), for which the largest response in the series, negative = inhibition is 5.34%.

In the case of `O=C(CN1CCN(c2ccc(F)cc2)CC1)Nc1ccccc1`, the largest response in the series, negative = inhibition was -1.74%.

Regarding `Cc1cc(C)c(C#N)c(N2CCC(C(N)=O)CC2)n1`, the largest response in the series, negative = inhibition is 15.7%.

In the case of `O=C(O)CCCCCCCCc1cn(CN2C(=O)c3ccccc3C2=O)nn1`, the largest response in the series, negative = inhibition was -11%.

Consider `O=[N+]([O-])c1ccc(N2CCN(c3ccc(F)cc3)CC2)cn1`, for which the largest response in the series, negative = inhibition was 10.5%.

With `COc1ccc(C2=NS(=O)(=O)N(C)C(C(=O)N3CCCCC3)=C2)cc1`, the largest response in the series, negative = inhibition is 1.59%.

For `Cc1cc(C)c2nc(-c3ccco3)cc(C(=O)O)c2c1`, the Potency is 20 µM (active).

For `O=C(Nc1ccccc1Cl)Nc1cccc2cccnc12`, the largest response in the series, negative = inhibition was 2.31%.

On to `CCCSc1nc2sc3c(c2c(=O)n1-c1ccc(OC)cc1)CCN(C)C3`, for which the largest response in the series, negative = inhibition was -7.59%.

In the case of `COc1ccc(C(=O)NCc2nnc(SCC(=O)NC3=NCCS3)n2C)cc1`, the largest response in the series, negative = inhibition is -3.34%.
